# Screens (PubChem)
# JMJD2A Tudor inh: inhibitors of human JMJD2A Tudor domain; AlphaScreen JMJD2A-Tudor / H3K4me3 peptide binding; Potency, µM (highest dose often 114 µM), for inactives: top-dose activity change, negative = inhibition, hits mostly inhibitors; 4.4% of 390,000 active; AID 504339; further: on the % scale 0 is the no-effect control and ±100 the full control effect; nearly all actives have a fitted effect of over 50% in size
# HP1b chromo inh: blocks HP1-beta chromodomain binding to methylated histone tails | P83916 | AlphaScreen HP1-beta / biotin-H3K9me3 peptide binding | Potency, µM (series often up to 114 µM), for inactives: at the top dose activity change, negative = inhibition, hits mostly inhibitors | 0.56% of 390,000 active | AID 540317; further: nearly all actives have a fitted effect of over 70% in size
#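 HP1-beta protein (50 nM final) preincubated 30 min at room temperature with biotinylated H3(1-18)K9me3 peptide (50 nM) in PBS pH 7.4, 0.01% Tween-20, then compound added for 30 min. AlphaScreen streptavidin donor/nickel chelate acceptor beads (10 ug/mL final), 30 min dark, luminescence read.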
# BAZ2B inh: blocks human BAZ2B | Q9UIF8 | AlphaScreen BAZ2B-H3K14Ac peptide displacement | Potency, µM (highest dose often 114 µM), for the others: at the top dose activity change, negative = inhibition, most hits filed as inhibitors | 4.4% of 360,000 active; further: on the % scale 0 is the no-effect control and ±100 the full control effect; nearly all actives have a fitted effect of over 60% in size
# Target sequence (Q9UIF8 whole entry, looked up): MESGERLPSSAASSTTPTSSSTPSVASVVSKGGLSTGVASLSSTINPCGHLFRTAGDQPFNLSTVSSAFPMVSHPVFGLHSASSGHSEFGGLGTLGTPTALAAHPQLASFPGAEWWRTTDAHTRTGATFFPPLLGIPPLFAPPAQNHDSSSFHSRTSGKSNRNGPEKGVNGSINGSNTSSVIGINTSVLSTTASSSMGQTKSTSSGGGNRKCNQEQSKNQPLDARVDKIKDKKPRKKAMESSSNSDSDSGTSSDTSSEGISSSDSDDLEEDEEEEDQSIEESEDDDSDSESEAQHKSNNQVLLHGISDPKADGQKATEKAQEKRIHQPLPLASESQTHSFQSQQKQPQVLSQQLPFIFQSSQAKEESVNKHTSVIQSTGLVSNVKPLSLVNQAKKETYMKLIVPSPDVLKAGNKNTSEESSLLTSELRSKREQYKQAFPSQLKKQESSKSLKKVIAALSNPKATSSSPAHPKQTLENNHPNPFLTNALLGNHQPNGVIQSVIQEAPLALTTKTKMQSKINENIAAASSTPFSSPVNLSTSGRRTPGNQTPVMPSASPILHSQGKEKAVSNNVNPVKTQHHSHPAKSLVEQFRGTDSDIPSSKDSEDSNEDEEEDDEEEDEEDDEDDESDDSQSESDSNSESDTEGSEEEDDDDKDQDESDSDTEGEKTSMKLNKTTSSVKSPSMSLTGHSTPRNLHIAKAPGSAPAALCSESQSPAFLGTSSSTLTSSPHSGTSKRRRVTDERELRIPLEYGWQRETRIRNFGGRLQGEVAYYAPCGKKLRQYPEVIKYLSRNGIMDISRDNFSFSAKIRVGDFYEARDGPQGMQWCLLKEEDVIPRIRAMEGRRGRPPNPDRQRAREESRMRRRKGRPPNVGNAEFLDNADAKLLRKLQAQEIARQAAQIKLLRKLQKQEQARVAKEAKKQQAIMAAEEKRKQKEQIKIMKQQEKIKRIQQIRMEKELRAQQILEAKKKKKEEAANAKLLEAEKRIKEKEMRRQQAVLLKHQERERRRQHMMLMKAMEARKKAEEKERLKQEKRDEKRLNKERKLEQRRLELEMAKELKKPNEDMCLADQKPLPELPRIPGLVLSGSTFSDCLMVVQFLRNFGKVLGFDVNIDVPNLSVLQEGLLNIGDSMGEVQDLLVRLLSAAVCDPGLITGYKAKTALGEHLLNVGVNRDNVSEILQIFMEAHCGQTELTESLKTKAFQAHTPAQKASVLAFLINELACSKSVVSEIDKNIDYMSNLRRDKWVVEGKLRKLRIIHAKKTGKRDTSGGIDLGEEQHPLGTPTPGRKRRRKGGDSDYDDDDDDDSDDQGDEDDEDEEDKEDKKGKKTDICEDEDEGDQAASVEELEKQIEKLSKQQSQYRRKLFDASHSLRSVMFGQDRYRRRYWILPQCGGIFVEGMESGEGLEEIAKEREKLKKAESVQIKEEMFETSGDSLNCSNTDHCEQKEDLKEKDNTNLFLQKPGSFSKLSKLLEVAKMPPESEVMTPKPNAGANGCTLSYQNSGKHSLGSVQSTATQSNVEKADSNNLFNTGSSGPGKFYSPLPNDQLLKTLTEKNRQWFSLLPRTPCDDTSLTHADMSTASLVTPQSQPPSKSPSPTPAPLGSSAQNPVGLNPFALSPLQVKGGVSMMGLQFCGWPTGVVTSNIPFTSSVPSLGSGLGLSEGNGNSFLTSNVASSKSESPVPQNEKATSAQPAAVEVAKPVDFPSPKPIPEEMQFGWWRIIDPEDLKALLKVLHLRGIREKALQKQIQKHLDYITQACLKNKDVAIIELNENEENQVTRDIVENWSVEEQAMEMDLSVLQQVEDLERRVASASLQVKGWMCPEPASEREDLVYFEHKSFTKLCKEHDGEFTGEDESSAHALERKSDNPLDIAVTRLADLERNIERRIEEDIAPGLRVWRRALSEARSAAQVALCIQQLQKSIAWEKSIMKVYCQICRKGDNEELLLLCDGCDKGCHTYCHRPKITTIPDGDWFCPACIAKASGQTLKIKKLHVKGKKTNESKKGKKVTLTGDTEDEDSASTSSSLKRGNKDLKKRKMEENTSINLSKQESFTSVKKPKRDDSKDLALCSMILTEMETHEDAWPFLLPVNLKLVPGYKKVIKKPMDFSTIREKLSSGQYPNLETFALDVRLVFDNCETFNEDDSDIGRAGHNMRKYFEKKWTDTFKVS
#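 BAZ2B 50 nM plus b-H3(5-23)K14Ac 50 nM, PBS pH 7.4/0.01% Tween-20, 30 min RT; compound added (max 110 uM), 30 min RT; streptavidin donor/Ni-chelate acceptor beads 10 ug/mL final, 20 min dark; AlphaScreen read.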
# GLS inhibitor: blocks human kidney-isoform glutaminase activity; O94925; GLS enzymatic activity, qHTS titration; Potency, µM (titrated, usually from 45.5 µM), for the others: top-dose activity change, negative = inhibition, usual class: inhibitors; 0.21% of 410,000 active; AID 624170; further: on the % scale 0 is the no-effect control and ±100 the full control effect
#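 hKGA in 45 mM KH2PO4 pH 8.2, 0.02% Tween-20 with pin-transferred compounds; 1 mM L-glutamine (stock) plus glutamate oxidase/HRP/Amplex Red coupling added. Fluorescence read initially and after 30 min at RT.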
# G9a inh: inhibitors of human histone lysine methyltransferase G9a; G9a H3K9 monomethylation, AlphaScreen, 2 h; 8.8% of 350,000 active; Potency, µM (doses to about 102 µM), for the others: at the highest dose activity, negative = inhibition, most hits filed as inhibitors; AID 504332; Q96KQ7; further: on the % scale 0 is the no-effect control and ±100 the full control effect; nearly all actives have a fitted effect of over 75% in size
#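 Signal arises when biotinylated H3K9 peptide, once monomethylated, bridges streptavidin donor and antibody-captured acceptor beads. Enzyme at 20 nM was preincubated 15 min with test compounds; peptide 500 nM and SAM 20 uM then reacted for 2 h.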
# Active calls of the source: *; u = inconclusive; x = not tested or not shown; ! = not active in a repeat; [ ] = dose if it differs, or a comment. Shown are actives, neighbours in structure and some others; about 10% of the full set was active somewhere. The call rests on the fitted dose curve; in most records, active means well fitted curve in the direction sought with a large enough effect; inconclusive means small, poorly fitted or top-dose-only effect, or another doubt; inactive means no such curve, though single readings can be large; an effect the other way counts as inactive or inconclusive. Potency means the concentration at half of the fitted maximal effect.
SMILES,JMJD2A Tudor inh,HP1b chromo inh,BAZ2B inh,GLS inhibitor,G9a inh
COC1CCN(C(=O)c2ccc3oc(Cc4ccc(Cl)cc4)nc3c2)CC1,-7%,42%,-11%,-13%,19%
CCc1cccc2c(C(=O)CN3C(=O)N(C)C4(CCCCC4)C3=O)c[nH]c12,-26%,20%,1%,3%,-11%[59 µM]
CC(=O)Nc1ccc(S(=O)(=O)NCc2ccc(C)n2C)cc1,-6%,13%,u,-1%,40µM*
COc1ccc(CCNC(=O)/C=C/c2ccco2)cc1,32µM*,u,u,19%,x
COc1ccc(OC)c(NC(=O)NCCc2c[nH]c3ccccc23)c1,-32%,-13%,u,6%,79µM*
CCOCCOC(NC(=O)c1ccccc1)(C(F)(F)F)C(F)(F)F,-14%,28%,0%,1%,29%[59 µM]
CCN(C[C@H]1N[C@@](Cc2ccccc2)(C(=O)OC)[C@H]2C(=O)N(Cc3ccccc3)C(=O)[C@@H]12)C(=O)COC,-22%,19%,x,-3%,x
O=C(/C=C1\NC2(CCCC2)Cc2ccccc21)N1CCOCC1,50µM*,-17%,u,12%,32µM*
Cc1ccc(S(=O)(=O)N2CCC(C(=O)OC(C)C(=O)NC3CCCCC3C)CC2)cc1C (stereo not given),-7%,41%,9%,-3%,5%[59 µM]
Nc1nc(CN2CCN(Cc3ccccc3)CC2)nc(N2CCCc3ccccc32)n1,-21%,14%,u,1%,x
CCOc1ccc(S(=O)(=O)N(CC(=O)NCc2cccnc2)c2ccc(F)cc2)cc1,-6%,28%,1%,-7%,13%
O=[N+]([O-])c1ccc(N/N=C/c2ccccc2O)cc1,-7%,12%,-3%,16%,21%
CCCCc1c(C)nc2ccc(C)cc2c1SCCC(=O)O,-15%,38%,-16%,0%,-5%[59 µM]
CC1=NN(c2ccccc2)C(=O)/C1=C/c1c(O)n(-c2ccc(F)cc2)[nH]c1=O,28µM*,u,40µM*,u,11µM*
O=C(NCCCn1ccnc1)C(=O)NCC(c1ccco1)N1CCN(c2ccc(F)cc2)CC1 (stereo not given),-2%[11.4 µM],30%,x,42%,u
Cn1cccc1C(=O)Nc1ccc(N2CCOCC2)cc1,-28%,-4%,x,32%,x
CC(=O)c1ccc(N2CCN(S(=O)(=O)c3ccccc3)CC2)c(F)c1,-3%,-32%,2%,4%,1%
O=S(=O)(Cc1ccccc1)N1CCN(Cc2c(F)cccc2Cl)CC1,0%,23%,-2%,-2%,35µM*
Cc1ccccc1NC(=S)NCCc1ccccc1,1%,21%,u,10%,u
CCCCCCn1c(=O)c(C(=O)N/N=C/c2cccc(F)c2)c(O)c2ccccc21,-6%,47%,2%,8%,56%[59 µM]
CC1(C)CC(=O)C(C(C2=C(O)CC(C)(C)CC2=O)c2ccc(O)c([N+](=O)[O-])c2)=C(O)C1,-8%,20%,-32%,-1%,35µM*
O=C1OC(c2ccccc2)=C/C1=C/c1cccs1,u,-8%,10µM*,-6%,13µM*
COc1cc(C(CCN2CCCC(C)C2)c2c(OC)cc(OC)c3c2OC(=O)CC3c2ccc(N(C)C)cc2)cc(OC)c1OC (stereo not given),16µM*,u,14µM*,4%,u
CCOC(=O)N1C2=NC(C(=O)OC)=C(C(=O)OC)[C@@H]3N(C)c4ccc(OC)cc4[C@]23C[C@H]1C(=O)OC,-12%,25%,x,35%,x
N#C/C(=N/Nc1ccccc1[N+](=O)[O-])C(N)=S,-22%,12%,-18%,12%,1.1µM*
SMILES,JMJD2A Tudor inh,HP1b chromo inh,BAZ2B inh,GLS inhibitor,G9a inh
Cc1ccc([N+](=O)[O-])c(NC(=O)COC(=O)C2CC3CCCC(C2)C3=O)c1C (stereo not given),-17%,36%,-18%,6%,79µM*
O=C(COC(=O)c1ccc(Cl)c([N+](=O)[O-])c1)Nc1ccccc1OC(F)F,2%,19%,0%,0%,1.6µM*
COc1ccc2oc(=O)c(C(=O)N3c4ccccc4CC3C)cc2c1 (stereo not given),-22%,19%,-6%,5%,3%[59 µM]
O=C(CSc1nc2ncc(Cl)cc2[nH]1)Nc1cccc(F)c1,-20%,36%,-23%,-12%,50µM*
COC(=O)c1[nH]c2c(c1C)C(=O)CC(c1ccccc1)C2 (stereo not given),-24%,5%,-2%,-4%,8%[12.7 µM]
N/C(=N\OS(=O)(=O)c1ccc2ccccc2c1)c1cccnc1,-23%,19%,u,-6%,u
O=C(NN=Cc1c(O)ccc2ccccc12)c1ccc2c(c1)OCO2,-16%,36%,x,1%,x
CCN(CC)c1ccc(NC(=O)COC(=O)/C=C/c2nc3ccccc3s2)cc1,u,-6%,-26%,9%,6.3µM*
COc1ccc(C(=O)N2CCN(C(=O)c3ccc(-c4ccccc4)cc3)CC2)cc1OC,-5%,19%,-3%,0%,-40%
COc1ccc(S(=O)NC2CCCCC2)c(OC)c1C (stereo not given),u,56%,1%,24%,32µM*
CN1C(=O)/C(=C/c2ccccc2OCc2ccccc2)NC1=S,-22%,5%,u,3%,u
CCOC(=O)N1CCN(Cc2nc3cc(NC(=O)c4ccccc4OC)ccc3n2C(C)C)CC1,50µM*,24%,79µM*,-6%,u
COc1ccc(C2CC(=O)N3CN(Cc4ccco4)CSC3=C2C#N)cc1 (stereo not given),7.1µM*,u,u,u,0.89µM*
CCOC(=O)CNC(=O)CSc1nnc(-c2ccncc2)n1-c1ccc(Cl)cc1,13%,37%,5%,x,u
COc1ccccc1CN1COc2ccc3c(oc(=O)c4ccccc43)c2C1,u,21%,5µM*,23%,0.79µM*
C1=CC2c3ccccc3NC(c3ccncc3)C2C1 (stereo not given),45µM*,u,u,-11%,1.6µM*
CCNS(=O)(=O)c1ccc(NC(=S)NCc2ccco2)cc1,-19%,-11%,-8%,-5%,14µM*
O=C1NC(=O)C2(CCc3ccccc32)N1 (stereo not given),-2%,19%,-6%,5%,-5%[0.501 µM]
CC(C)(c1ccc(O)c([N+](=O)[O-])c1)c1ccc(O)c([N+](=O)[O-])c1,56µM*,u,x,11%,x
Cc1ccc(C(=O)N2CCC(C)CC2)cc1NC(=O)c1nsc2ccccc12,-22%,23%[57 µM],-1%,0%,u
Nc1cc(-c2ccc(Cl)cc2)nn1S(=O)(=O)c1cccc2nsnc12,45µM*,-22%,u,-9%,40µM*
CCCCC(CC)C(=O)Nc1cc([N+](=O)[O-])ccc1F (stereo not given),-19%,25%,x,-9%,-2%
Cc1ccc2nc(C)cc(C(=O)OCC(=O)c3ccc(Cl)c([N+](=O)[O-])c3)c2c1,u,0%,u,3%,x
CCOC(=O)c1sc(NNC(=O)c2ccc(F)cc2)nc1C,-6%,20%,14%,u,u
CN(CC(=O)Nc1ccccc1Cl)C(=O)Cn1cc(C(F)(F)F)cc(Cl)c1=O,1%,22%,-2%,1%,45µM*
